Screening results (PubChem)
Lassa entry inh = inhibitors of Lassa virus binding or cell entry | Lassa virus pseudotype entry inhibition, cell reporter | Potency, µM (doses to about 37.9 µM), without a hit: at the top dose activity change, negative = inhibition, most hits filed as inhibitors | hit rate 1.2% among 300,000 | AID 540256; calls by dose curve; tested in HEK293 cells; also: potency is read from the fitted curve at half-maximal effect; nearly all actives have a fitted effect of over 50% in size
Marburg entry inh = blocks Marburg virus binding to or entry into cells | Marburg virus pseudotyped entry inhibition, cell reporter | Potency, µM (top dose mostly 37.8 µM), for inactives: at the top dose activity change, negative = inhibition, hits mostly inhibitors | hit rate 1.8% among 300,000 | AID 540276; calls by dose curve; tested in HEK293 cells; also: potency is read from the fitted curve at half-maximal effect
Pf growth 96h = P. falciparum growth inhibition at 96 hour, primary screen for plastid delayed-death inhibitors; AID 504834; P. falciparum luciferase reporter growth, 96 h; hit rate 6.9% among 320,000; Potency, µM (highest dose often 28.7 µM), for the others: top-dose activity change, negative = inhibition, usual class: inhibitors; also: potency is read from the fitted curve at half-maximal effect
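Infected RBCs, 2% Hct / 0.05% parasitemia final; luciferase-reporter P. falciparum; cpd 96 h, 37 C, 5% CO2; luciferase detection reagent; luminescence.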
Pf growth 48h = P. falciparum growth inhibition at 48 hours (one generation); P. falciparum luciferase growth in erythrocytes, 48 h; hit rate 5.9% among 310,000; Potency, µM (top dose mostly 28.7 µM), for inactives: at the highest dose activity change, negative = inhibition, hits mostly inhibitors; also: potency is read from the fitted curve at half-maximal effect
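First compound was added to culture medium, then infected red cells at 0.1% parasitemia and 2% hematocrit (final). After incubation at 37 C under 5% CO2, luciferase detection reagent was dispensed and light output recorded.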
HCV inh = inhibitors of hepatitis C virus infection | Huh7.5.1 HCVcc-Cre infection, luciferase reporter, 44 h | Potency, µM (series often up to 41.8 µM), without a hit: top-dose activity change, negative = inhibition, hits mostly inhibitors | hit rate 3.4% among 340,000 | AID 651820; also: potency is read from the fitted curve at half-maximal effect
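Cells seeded at 1,000/well and cultured 4 h, then compounds added followed by HCVcc-Cre virus (~0.5 moi). After 44 h further culture, luciferase substrate was added, plates held 15 min at room temperature, and luminescence read for 15 sec.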
HCMV antiviral = inhibitors of human cytomegalovirus. HFF cells, HCMV-luciferase reporter, 72 h; hits give low values. activity change, negative = inhibition, % at 57.5 µM. hit rate 4.5% among 410,000; in the data active = activity change below about -60%; inconclusive = no clear call, values can overlap the other calls; inactive = above about -39%
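Steps: HFFs plated, 16 h 37C; compounds added; HCMV-luciferase added to MOI 1 PFU/cell; 72 h 37C; OneGlo reagent, 5 min room temperature; luminescence read, normalized to controls.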
* marks the source's active call; other numbers are inactive results; [ ] = another dose, or the depositor's remark. In the library only some 14% were active in any assay of this set; here they are far more common. Unless noted, calls follow the shape of the dose curve; as a rule, active = well fitted inhibition curve with a large enough effect; inconclusive = small, poorly fitted or top-dose-only effect, or another doubt; inactive = no such curve, though single readings can be large or run the other way. % is scaled to controls: 0 for no effect and ±100 for the full control effect.

Results for COc1ccc(Cn2c(CNS(=O)(=O)c3ccc(C)c(C)c3)nc3cccnc32)cc1 ?
Lassa entry inh: 10%[46.1 µM]; HCMV antiviral: inconclusive

How did O=C1OCc2ccc([N+](=O)[O-])cc21 do in these assays?
Lassa entry inh: 16%[46.1 µM]; Marburg entry inh: 1%[46.1 µM]; HCV inh: 15%; HCMV antiviral: 0

What do the screens show for `COc1ccc(C2SCCN2C(=S)Nc2ccc(Cl)cc2)cc1` (stereo not drawn)?
Lassa entry inh: -10%; Marburg entry inh: -17%; Pf growth 96h: inconclusive; Pf growth 48h: inconclusive; HCV inh: inconclusive; HCMV antiviral: -31

Results for Oc1ccc(Cl)cc1-c1cc(-c2ccccc2)n[nH]1 ?
Pf growth 96h: -29%; Pf growth 48h: 7.4µM*; HCV inh: 10µM*; HCMV antiviral: 47

Results for Cc1noc(C)c1S(=O)(=O)N(C)C[C@H]1Oc2c(NC(=O)C3CCCCC3)cccc2C(=O)N([C@H](C)CO)C[C@@H]1C ?
HCV inh: -8%; HCMV antiviral: -12

What do the screens show for `Cc1ccc(NC(=O)CCCn2nc(C)c3sc4ccccc4c3c2=O)c(Cl)c1`?
Lassa entry inh: 14%[46.1 µM]; Marburg entry inh: inconclusive; HCMV antiviral: 8

How did N#C/C(=C\c1ccc(F)cc1)C(=O)NCC1CCCO1 (stereo not drawn) do in these assays?
Lassa entry inh: -9%[46.1 µM]; HCMV antiviral: -4

Results for Cc1ccc(-n2c(=O)c3c4c(sc3n3c(C)nnc23)CO[C@H](C(C)C)C4)cc1 ?
Marburg entry inh: 13%

Results for Cc1ccc(/C=N/Nc2nnc(Cl)c3ccccc23)cc1 ?
Lassa entry inh: inconclusive; Marburg entry inh: 10µM*; Pf growth 96h: 185%; Pf growth 48h: 210%; HCV inh: -19%; HCMV antiviral: 28

Results for CCN1CCN(C(=O)c2cc(COc3ccc(F)cc3F)on2)[C@@H](C)C1=O ?
Lassa entry inh: inconclusive; Marburg entry inh: inconclusive; Pf growth 96h: -2%; Pf growth 48h: 0%; HCV inh: 11µM*; HCMV antiviral: inconclusive

How did COc1ccccc1CN1CCN(Cc2ccc(Cl)cc2)CC1 do in these assays?
Lassa entry inh: 1%[46.1 µM]; Marburg entry inh: 11µM*; Pf growth 96h: 30%; Pf growth 48h: inconclusive; HCV inh: -6%; HCMV antiviral: inconclusive

How did C/C(CCC1CC(C)OC1=O)=N\NC(N)=S (stereo not drawn) do in these assays?
Pf growth 96h: inconclusive; Pf growth 48h: 33%; HCV inh: 15%; HCMV antiviral: -35

What do the screens show for `CCc1ccc(C(c2ccccc2)c2c(C)[nH]c3ccccc23)s1` (stereo not drawn)?
Lassa entry inh: 4%[46.1 µM]; HCMV antiviral: -62*

How did N=c1c(C(=O)NCC2CCCO2)cc2c(=O)n3ccccc3nc2n1Cc1ccc(F)cc1 (stereo not drawn) do in these assays?
Pf growth 96h: inconclusive; Pf growth 48h: inconclusive; HCV inh: inconclusive; HCMV antiviral: 0

What do the screens show for `O=C(Nc1ccncc1)c1ccc(Cl)c(S(=O)(=O)N2CCCCC2)c1`?
Lassa entry inh: inconclusive; Marburg entry inh: inconclusive; Pf growth 96h: 1.9µM*; Pf growth 48h: inconclusive; HCV inh: 10µM*

Results for Cc1c(NC(=O)c2cnn3c(C(F)(F)F)cc(-c4ccco4)nc23)c(=O)n(-c2ccccc2)n1C ?
Lassa entry inh: -11%; Marburg entry inh: -14%; Pf growth 96h: inconclusive; HCV inh: 11%; HCMV antiviral: -62*

What do the screens show for `COCCN1C=C(C(=O)OC)C(c2ccc(OC)c(OC)c2)C(C(=O)OC)=C1`?
Lassa entry inh: -24%; Marburg entry inh: 16%; Pf growth 48h: -9%; HCV inh: inconclusive; HCMV antiviral: 3

What do the screens show for `COCCCN1C(=O)C(=O)/C(=C(/O)c2ccc(C)cc2)C1c1ccccc1` (stereo not drawn)?
Lassa entry inh: -3%; Marburg entry inh: 9%; Pf growth 96h: 265%; Pf growth 48h: 12%; HCV inh: 9%; HCMV antiviral: 51

What do the screens show for `Cc1nc2ccccc2c(=O)n1Nc1cccc(Cl)c1`?
Lassa entry inh: inconclusive; Marburg entry inh: 1%; Pf growth 96h: 5.9µM*; Pf growth 48h: 2.9µM*; HCV inh: 20%; HCMV antiviral: -10

How did COc1ccc(S(=O)(=O)N2CCCCCC2)cc1NC(=O)CCCOc1ccccc1 do in these assays?
Pf growth 96h: inconclusive; Pf growth 48h: 9.3µM*; HCV inh: 13µM*; HCMV antiviral: -31

Results for Cc1nnc(SCc2cnc(-c3ccc(C(C)C)cc3)s2)n1C ?
Lassa entry inh: -4%; Marburg entry inh: 4%; Pf growth 96h: 12µM*; Pf growth 48h: 250%; HCV inh: 12%; HCMV antiviral: 95

How did CCC(C)Sc1nnc(NS(=O)(=O)Cc2ccccc2)s1 (stereo not drawn) do in these assays?
Pf growth 96h: inconclusive; Pf growth 48h: -13%; HCV inh: 15%; HCMV antiviral: 8

What do the screens show for `COc1ccc(-c2ccc(NS(=O)(=O)c3cc(C)c(C)cc3C)cc2)nn1`?
Lassa entry inh: 19%[46.1 µM]; HCMV antiviral: -77*

What do the screens show for `CCOCc1cc(CN2CCN(c3cccc(Cl)c3)CC2)c(O)c2ncccc12`?
Lassa entry inh: inconclusive; Marburg entry inh: inconclusive; HCMV antiviral: -100*

How did COc1ccc(NC(=O)c2cc(S(=O)(=O)N3CCCCCC3)cn2C)cc1Cl do in these assays?
Lassa entry inh: -1%[46.1 µM]; HCMV antiviral: -4

How did CCOc1cccc(CNCCO)c1OCc1ccc(Cl)cc1Cl do in these assays?
Lassa entry inh: -25%; Marburg entry inh: inconclusive; Pf growth 96h: inconclusive; Pf growth 48h: inconclusive; HCV inh: inconclusive; HCMV antiviral: inconclusive

Results for Cc1cccc(C(=O)Nc2ccc(C(=O)/C=C/c3ccncc3)cc2)c1 ?
Lassa entry inh: inconclusive; Marburg entry inh: inconclusive; Pf growth 96h: 209%; Pf growth 48h: inconclusive; HCV inh: -12%; HCMV antiviral: -101*

How did COC(=O)C1C(=O)C2=C(CC1C)NC(C)=C(C(=O)OCCOc1ccccc1)C2c1ccc(C)o1 (stereo not drawn) do in these assays?
Lassa entry inh: inconclusive; Marburg entry inh: inconclusive; Pf growth 48h: 0%; HCV inh: 13µM*; HCMV antiviral: -4

How did CCOC(=O)c1ccc(NC(c2ccc(N(C)C)cc2)P(=O)(OC(C)C)OC(C)C)cc1 (stereo not drawn) do in these assays?
Lassa entry inh: inconclusive; Marburg entry inh: inconclusive; Pf growth 96h: 23%; Pf growth 48h: 13µM*; HCV inh: inconclusive; HCMV antiviral: -14

What do the screens show for `O=C1N(c2ccccc2)c2ccccc2[C@]12C[C@H](O)CO2`?
HCMV antiviral: 1
